Most compounds without a hit are left out; they make up all but 11% or so of the library.
L3MBTL1 inh-1 – qHTS Assay for the Inhibitors of L3MBTL1 | AlphaScreen L3MBTL1–H3K9me1 peptide binding | Potency, µM (doses to about 57.1 µM), for inactives: at the highest dose activity, negative = inhibition, usual class: inhibitors | 230,000 compounds, 0.66% hits | AID 485360, 2010; note: potency is the fitted concentration of half-maximal effect; % is set by controls: 0 for no effect and ±100 for the full control effect; nearly all actives have a fitted effect of over 60% in size
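AlphaScreen proximity signal between nickel-chelate acceptor and streptavidin donor beads (final 10 ug/mL) reports binding of 50 nM L3MBTL1 to 75 nM biotin-H3 K9me1 peptide; complex incubated with compounds 30 min at room temperature; cefsulodin titration as control.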
BAZ2B block – qHTS Assay for Inhibitors of BAZ2B; Bromodomain adjacent to zinc finger domain protein 2B (Homo sapiens), Q9UIF8; AlphaScreen BAZ2B-H3K14Ac peptide displacement; Potency, µM (series often up to 114 µM), for inactives: at the highest dose activity change, negative = inhibition, actives largely listed as inhibitors; 360,000 compounds, 4.4% hits; AID 504333, 2011; note: potency is the fitted concentration of half-maximal effect; % is set by controls: 0 for no effect and ±100 for the full control effect; nearly all actives have a fitted effect of over 60% in size
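Multi-concentration screen (max 110 uM) measuring displacement of acetylated histone H3 peptide from BAZ2B by AlphaScreen, using 50 nM protein, 50 nM peptide and 10 ug/mL streptavidin donor plus Ni-chelate acceptor beads.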
JMJD2A Tudor inh – qHTS Assay for Inhibitors of JMJD2A-Tudor Domain. 390,000 compounds, 4.4% hits. Potency, µM (series often up to 114 µM), for inactives: at the highest dose activity change, negative = inhibition, usual class: inhibitors. AID 504339, 2011. AlphaScreen JMJD2A-Tudor / H3K4me3 peptide binding. Lysine-specific demethylase 4A (Homo sapiens), O75164; note: potency is the fitted concentration of half-maximal effect; % is set by controls: 0 for no effect and ±100 for the full control effect; nearly all actives have a fitted effect of over 50% in size
G9a inh – qHTS Assay for Inhibitors of Histone Lysine Methyltransferase G9a; 350,000 compounds, 8.8% hits; G9a H3K9 monomethylation, AlphaScreen, 2 h; Histone-lysine N-methyltransferase EHMT2 (Homo sapiens), Q96KQ7; Potency, µM (series often up to 102 µM), for the others: at the highest dose activity, negative = inhibition, actives largely listed as inhibitors; note: potency is the fitted concentration of half-maximal effect; % is set by controls: 0 for no effect and ±100 for the full control effect; nearly all actives have a fitted effect of over 75% in size
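AlphaScreen read-out: biotin-H3K9 peptide (500 nM) methylation by 20 nM enzyme with 20 uM SAM, 2 h at room temperature after 15 min compound preincubation; anti-monomethyl H3K9 antibody plus donor/acceptor beads, 10 min dark.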
HP1b chromo inh – HTS for Inhibitors of HP1-beta Chromodomain Interactions with Methylated Histone Tails | Potency, µM (series often up to 114 µM), for the others: top-dose activity change, negative = inhibition, usual class: inhibitors | 390,000 compounds, 0.56% hits | AlphaScreen HP1-beta / biotin-H3K9me3 peptide binding; note: potency is the fitted concentration of half-maximal effect; nearly all actives have a fitted effect of over 70% in size
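Compound inhibition of the preformed complex between 50 nM HP1-beta and 50 nM biotinylated H3K9me3 peptide was read by AlphaScreen. Buffer was PBS pH 7.4 with 0.01% Tween-20. Incubations ran 30 min at room temperature, with 10 ug/mL donor/acceptor beads.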
L3MBTL1 inh-2 – qHTS Assay for the Inhibitors of L3MBTL1: Hit Validation | Potency, µM, actives largely listed as inhibitors | 500 compounds, 91% hits | L3MBTL1 methyl-lysine binding inhibition, biochemical qHTS | shares compounds with L3MBTL1 inh-1; note: potency is the fitted concentration of half-maximal effect; nearly all actives have a fitted effect of over 70% in size
L3MBTL1 ctr – qHTS Assay for the Inhibitors of L3MBTL1: Hit Validationin AlphaScreen Counterscreen; AlphaScreen counterscreen, signal inhibition; Potency, µM (titrated, usually from 57.1 µM), without a hit: top-dose activity change, negative = inhibition, hits mostly inhibitors; shares compounds with L3MBTL1 inh-1; 500 tested, under 10 active; AID 602224, 2012; note: potency is the fitted concentration of half-maximal effect; 0% is about no effect
ME-1 growth – qHTS Assay for Compounds Blocking the Interaction Between CBF-beta and RUNX1 for the Treatment of Acute Myeloid Leukemia: ME-1 cellular proliferation. shares compounds with BAZ2B block. ME-1 cell proliferation, ATP luminescence, 48 h. Potency, µM (highest dose often 56.1 µM), for the others: at the top dose activity change, negative = inhibition, most hits filed as inhibitors. 140 compounds, 20% hits. AID 504370, 2011
* hit, by the source's call; u = inconclusive; x = no result shown; [ ] = another dose, or the depositor's remark. Calls come from the whole dose curve; as a rule, active = well fitted curve in the direction sought with a large enough effect; inconclusive = small, poorly fitted or top-dose-only effect, or another doubt; inactive = no such curve, though single readings can be large; an effect the other way counts as inactive or inconclusive.

SMILES	L3MBTL1 inh-1	BAZ2B block	JMJD2A Tudor inh	G9a inh	HP1b chromo inh	ME-1 growth	others
COCc1cc(O)c(O)c(O)c1-c1c(COC)cc(O)c(O)c1O	x	x	x	1µM*	x	-26.5%
CCc1sc(N)nc1-c1ccccc1	-14.4%	u	-35.6%	u	-10.3%	-7.3%[25.6 µM]
Cc1ccc(CN2C(=O)C3CCCN3c3ncccc32)cc1 (configuration not stated)	x	u	-25.2%	-19.9%	34.0%	x
O=C(Nc1ccc(N2CCOCC2)c(Cl)c1)c1cccc(-n2cnnc2)c1	x	-4.8%	-11.0%	21.4%	16.6%	x
Nc1nc(-c2ccccc2)c(N=Nc2cccnc2)s1	-33.6%	7.94µM*	-33.0%	39.8µM*	u	-5.2%[25.6 µM]
COc1cccc(CNC(=O)CN2C(=O)N(c3c(C)cccc3C)S(=O)(=O)c3ccccc32)c1OC	x	-7.9%	-12.0%	4.7%[59 µM]	23.0%	x
COc1ccc(C(=O)N2CCCC(Nc3ccc(C)c(C)c3)C2)cc1F (configuration not stated)	x	2.4%	u	10.4%	u	x
Cc1cccc(NC(=S)N(CCN(C)C)C(C)c2ccccn2)c1 (configuration not stated)	x	56.2µM*	-10.4%	21.8%[12.7 µM]	25.1%	-7.8%[25.6 µM]
Cc1ccc(OCC(=O)Nc2cccc(C(=O)OCc3cc(=O)n4nc(C)sc4n3)c2)cc1	x	0.9%	9.9%	2.8%[12.7 µM]	31.2%	x
Cc1cc(O)c(C=O)c2c1C(=O)Oc1c(COC(=O)/C=C/C(=O)O)c(O)c(C(=O)O)c(C)c1O2	x	x	x	u	x	9.7%
CC(=O)c1sc(Nc2cccc3ccccc23)nc1C	x	x	-31.9%	x	4.4%	x
O=C(O[C@@H]1OC2COC(=O)c3cc(O)c(O)c(O)c3-c3c(cc(O)c(O)c3O)C(=O)O[C@@H]([C@H]1O)[C@@H]2O)c1cc(O)c(O)c(O)c1	0.1µM*	0.794µM*	x	1.58µM*	-73.9%	u
O=C(NNC(=O)c1ccncc1)c1ccccc1	x	-7.8%	-1.4%	-1.8%	-38.0%	x
COc1cc(Cl)c(C)cc1NC(=O)CN1c2ccccc2S(=O)(=O)c2ccccc21	x	-0.8%	-17.6%	1.0%[59 µM]	42.0%	x
O=C(COc1ccccc1F)Nc1ccccc1OCc1cc(=O)n2ccccc2n1	x	-0.3%	-7.1%	7.3%[59 µM]	13.7%[57 µM]	x
Nc1nc(-c2ccc3c(c2)NC(=O)CO3)cs1	x	u	u	u	-1.2%	-1.7%[25.6 µM]
Cc1ccc(Cl)cc1NC(=S)N(CCN(C)C)C(C)c1ccccn1 (configuration not stated)	x	x	-2.5%	-26.1%	20.7%	-6.5%[25.6 µM]
COc1cc(O)c2c(c1)oc(=O)c1c3cc(O)c(O)cc3oc21	x	x	x	x	x	31.6µM*
O=C(NC(=S)NNC(=O)c1ccccc1O)c1ccco1	-16.6%	u	35.5µM*	u	1.5%	u
O=C(NCC(c1ccccc1)c1ccccc1)c1nn(-c2ccccc2F)nc1CO	x	5.5%	-20.1%	25.2%[59 µM]	39.4%	x
CCNc1nc(NCC)nc(-n2cc(C(=O)c3cc(Cl)ccc3O)cn2)n1	x	x	u	x	28.2%	x
COc1ccc(N(CC(=O)NCc2ccccc2Cl)S(=O)(=O)c2c(C)[nH]c(=O)[nH]c2=O)cc1	x	-4.8%	-2.7%	3.9%[59 µM]	32.6%	x
Cn1cnc([N+](=O)[O-])c1SCC(O)CCl (configuration not stated)	4.5%	-23.5%	-15.6%	-4.8%	31.6%	x
C/C(=N\N=c1/sc2ccccc2n1C)c1ccccn1	-19.3%	-31.4%	u	2.3%	28.0%	x
O=c1cc2c(=O)oc3cc(O)c(O)oc3c2c(O)c1O	0.316µM*	1.78µM*	1.41µM*	x	1.58µM*	-15.3%	L3MBTL1 inh-2=0.168*;L3MBTL1 ctr=u
SMILES	L3MBTL1 inh-1	BAZ2B block	JMJD2A Tudor inh	G9a inh	HP1b chromo inh	ME-1 growth	others
O=[N+]([O-])c1cc2c(cc1/C=N/n1c(-c3ccccn3)n[nH]c1=S)OCO2	u	7.08µM*	3.98µM*	0.794µM*	u	u
O=C(NNC(=O)c1cccs1)c1cccnc1	x	3.0%	-6.8%	-6.9%[59 µM]	20.4%	x
CC(C)(c1cc(Br)c(O)c(Br)c1)c1cc(Br)c(O)c(Br)c1	-21.9%	56.2µM*	89.1µM*	5.7%[0.501 µM]	0.1%	4.1%
COc1ccc(S(=O)(=O)N2CCOCC2)cc1N=Nc1sc(N)nc1-c1ccccc1	-25.2%	u	-26.9%	14.1µM*	u	-3.4%[25.6 µM]
C=CCNc1nc(N)c(C(=O)Nc2cc(C)on2)s1	0.7%	-35.6%	u	u	-0.4%	x
CN(C)c1nc(-c2ccccn2)nnc1-c1ccccc1	x	0.794µM*	3.98µM*	24.0%	48.0%	15.8µM*
CCCN1CNc2c(c(=O)[nH]c(=S)n2CCc2ccc(OCC)c(OCC)c2)C1	x	x	-15.0%	x	37.6%	x
